Screening results as filed in PubChem.
The list is not random: actives were taken first. Their share in the collection is about 2.1%.
Abeta rescue: compounds reversing amyloid beta toxicity in yeast; yeast expressing A-beta42, growth rescue, OD600, 48 h; response scale: 0% DMSO, 100% iron-clioquinol control; Potency, µM (top dose mostly 46.1 µM), usual class: activators; hit rate 0.063% among 410,000; also: nearly all actives have a fitted effect of over 55% in size
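Yeast A-beta toxicity model in growth medium with pinned compounds, 48 h at 30 C; growth read as absorbance at 600 nm. Normalized to FeCl3/clioquinol equimolar mix (positive) and DMSO (negative).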
TDP43 rescue: inhibitors of TDP-43 toxicity in yeast; TDP-43 expressing yeast growth rescue, BacTiter-Glo, 24 h; Potency, µM (titrated, usually from 46.1 µM), for the others: top-dose growth rescue (activation), actives largely listed as activators; hit rate 1.8% among 410,000; also: % of control where 0% means no effect; nearly all actives have a fitted effect of over 50% in size
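Readout is BacTiter-Glo luminescence of cell growth, so inhibitors register as activators. TDP-43-expressing yeast at OD600=0.02 in galactose medium, after raffinose pregrowth to mid-log, were incubated with compound for 24 hr at 30 deg C.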
aSyn rescue: inhibitors of alpha-synuclein toxicity in yeast; Potency, µM (top dose mostly 46.1 µM), for inactives: at the highest dose growth rescue (activation), actives largely listed as activators; hit rate 0.14% among 370,000; Yeast expressing alpha-synuclein, growth rescue, BacTiter-Glo, 24 h; AID 652106; also: % of control where 0% means no effect; nearly all actives have a fitted effect of over 65% in size
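Readout is rescue of growth in alpha-synuclein-expressing yeast, so inhibitors of toxicity appear as activators. Growth after 24 hr at 30 deg C in galactose medium is quantified by luminescence.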
FUS yeast rescue: rescues growth of FUS-expressing yeast; Potency, µM (titrated, usually from 76.6 µM), usual class: activators; hit rate 0.24% among 390,000; AID 1347120; S. cerevisiae FUS-expressing, growth rescue, OD600, 24 h;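 also: plate controls were DMSO vehicle for no effect and reference control for full effect; nearly all actives have a fitted effect of over 55% in size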
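Absorbance at 600 nm, taken 24hr after compound addition, measured rescue of FUS-yeast growth at 30C. Induction used 2% galactose with seeding at OD 0.005. Controls: CP55940 from 92uM final, DMSO only.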
An asterisk follows results filed as active; [ ] = dose if it differs, or a comment. Calls follow the shape of the dose curve; as a rule, active = well fitted curve in the direction sought with a large enough effect; inconclusive = small, poorly fitted or top-dose-only effect, or another doubt; inactive = no such curve, though single readings can be large; an effect the other way counts as inactive or inconclusive. Potency is read from the fitted curve at half-maximal effect.

How did COc1ccc2nc(N3C(=O)CC(Cc4ccc(C)cc4)C3=O)sc2c1 (stereo not drawn) do in these assays?
Abeta rescue: inactive; TDP43 rescue: 7.3%; aSyn rescue: 1.0%; FUS yeast rescue: inactive

Results for CCCCCCCNC(=O)C1(CC2CC(c3ccc(Cl)cc3)=NO2)CCN(C(=O)CCCCCBr)CC1 (stereo not drawn) ?
Abeta rescue: inactive; TDP43 rescue: -3.2%; aSyn rescue: -5.5%; FUS yeast rescue: 31.6µM*

Results for O=C(N/N=C/c1c[nH]c2ccccc12)c1ccn(Cc2ccc(Cl)cc2)n1 ?
Abeta rescue: inactive; TDP43 rescue: 10.2%; aSyn rescue: 0.9%; FUS yeast rescue: inactive

What do the screens show for `Cc1ccc(-c2nc3cc(C)c(Br)c(C)n3c2CC2CCCCC2)cc1`?
Abeta rescue: inactive; TDP43 rescue: 16.4%; aSyn rescue: -9.6%; FUS yeast rescue: inactive

Results for Cc1cc(F)ccc1S(=O)(=O)Nc1ccccc1C(=O)N1CCCC1 ?
Abeta rescue: inactive; TDP43 rescue: 15.5%; aSyn rescue: 4.47µM*; FUS yeast rescue: inactive

What do the screens show for `C[C@H](CO)N1C[C@H](C)[C@@H](CN(C)S(=O)(=O)c2ccccc2)OCc2cn(nn2)CCCC1=O`?
Abeta rescue: inactive; TDP43 rescue: -13.5%; aSyn rescue: -19.9%; FUS yeast rescue: inactive

Results for Cc1cc(C)c(-c2csc(NC(=O)C3=COCCO3)n2)c(C)c1 ?
Abeta rescue: inactive; TDP43 rescue: inconclusive; aSyn rescue: -4.0%; FUS yeast rescue: inactive

Results for O=C(c1ccco1)N1CCC(Oc2cccnc2)CC1 ?
FUS yeast rescue: inactive

How did COc1cccc(OC)c1C(=O)OCC(=O)Nc1ccc(OC(F)(F)F)cc1 do in these assays?
Abeta rescue: inactive; TDP43 rescue: 14.1µM*; aSyn rescue: -3.9%; FUS yeast rescue: inactive

What do the screens show for `Cc1cc(Nc2cc(Cl)ccc2C)n2nc(Cc3ccccc3)nc2n1`?
Abeta rescue: inactive; TDP43 rescue: 35.5µM*; FUS yeast rescue: inactive

What do the screens show for `CCc1cc2c(=O)[nH]c(-c3ccccn3)nc2s1`?
Abeta rescue: inconclusive; TDP43 rescue: inconclusive; aSyn rescue: 17.8µM*

What do the screens show for `CC(C)CC(COCc1ccc(Cl)cc1)N1CCN(C(=O)c2ccc(Cl)cc2Cl)CCC1=O` (stereo not drawn)?
Abeta rescue: inactive; TDP43 rescue: 25.1µM*; aSyn rescue: inconclusive; FUS yeast rescue: inconclusive

Results for CCn1c2ccccc2c2cc(/C(C)=N/O)ccc21 ?
Abeta rescue: inactive; TDP43 rescue: 35.5µM*; aSyn rescue: inconclusive

What do the screens show for `O=C(/C=C/c1ccco1)NC(=S)Nc1ccccc1N1CCOCC1`?
Abeta rescue: inactive; TDP43 rescue: 25.1µM*; aSyn rescue: 2.1%; FUS yeast rescue: inactive

Results for Cc1cc(Cl)ccc1NC(=S)NCc1ccc(F)cc1 ?
Abeta rescue: inactive; TDP43 rescue: 17.8µM*; aSyn rescue: -8.3%; FUS yeast rescue: inactive

Results for CCCCCc1cc(O)c2c(C)cc(=O)oc2c1 ?
Abeta rescue: inactive; TDP43 rescue: 3.16µM*; aSyn rescue: -9.4%; FUS yeast rescue: inactive

How did COC(=O)CSc1ncc(S(=O)(=O)c2ccccc2)c(=O)[nH]1 do in these assays?
Abeta rescue: inactive; TDP43 rescue: -15.8%; aSyn rescue: 3.0%; FUS yeast rescue: inactive

Results for Cc1cccc(C2NC(=O)c3ccccc3O2)c1 (stereo not drawn) ?
Abeta rescue: inactive; TDP43 rescue: 14.1µM*; aSyn rescue: 7.4%; FUS yeast rescue: inactive

Results for O=C(C[n+]1csc2ccccc21)c1ccc(I)cc1 ?
aSyn rescue: 3.6%

Results for CCC(=O)NC(=S)NNC(=O)c1ccc([N+](=O)[O-])cc1 ?
Abeta rescue: inactive; TDP43 rescue: inconclusive; aSyn rescue: 9.5%; FUS yeast rescue: inactive

How did Cc1ccccc1CN1CCCCC(NC(=O)C2CCC2)C1=O (stereo not drawn) do in these assays?
FUS yeast rescue: inactive

How did COc1ccc(C(=O)c2sc(Nc3ccc(NC(C)=O)cc3)nc2C)cc1 do in these assays?
Abeta rescue: inactive; TDP43 rescue: 23.6%; aSyn rescue: -9.6%; FUS yeast rescue: inactive

Results for CC(=O)c1cccc(NC(=O)c2sc(Cl)nc2C)c1 ?
Abeta rescue: inactive; TDP43 rescue: inconclusive; aSyn rescue: 5.4%; FUS yeast rescue: inactive

What do the screens show for `N#CCC[C@@H]1CC[C@]2(CCCN(C(=O)C3CCCCC3)C2)O1`?
FUS yeast rescue: inactive

Results for COc1ccccc1/C=C1/C(=O)N(c2cc(C)cc(C)c2)C(c2cccc([N+](=O)[O-])c2)S1(=O)=O (stereo not drawn) ?
Abeta rescue: inactive; TDP43 rescue: 11.2µM*; aSyn rescue: -14.0%; FUS yeast rescue: inactive

Results for COC(=O)N1CCCc2cc(S(=O)(=O)NCc3ccccc3)ccc21 ?
Abeta rescue: inactive; TDP43 rescue: 13.0%; aSyn rescue: 17.8µM*; FUS yeast rescue: inactive

Results for CCC(=O)Nc1ccc(C)cc1-c1nc2ccccc2n(C(C)C(=O)Nc2ccccc2CC)c1=O (stereo not drawn) ?
Abeta rescue: inactive; TDP43 rescue: 4.0%; FUS yeast rescue: inactive

How did Cc1noc2ncnc(NCc3ccc(Cl)cc3)c12 do in these assays?
Abeta rescue: inactive; TDP43 rescue: inconclusive; FUS yeast rescue: inactive

Results for CN(C)c1ccc(C(O)c2cc3ccccc3s2)cc1 (stereo not drawn) ?
Abeta rescue: inconclusive; TDP43 rescue: 15.6%; aSyn rescue: 14.1µM*; FUS yeast rescue: inactive

Results for COc1ccc(-c2csc3nc[nH]c(=O)c23)cc1OC ?
Abeta rescue: inactive; TDP43 rescue: -11.9%; aSyn rescue: -2.8%; FUS yeast rescue: inactive

What do the screens show for `O=S1(=O)c2ccccc2N(Cc2ccccc2Cl)c2ccccc21`?
Abeta rescue: inactive; TDP43 rescue: 6.31µM*; FUS yeast rescue: inactive

Results for CCc1nc2c(OCc3ccc(Cl)cc3Cl)cccn2c1N(C)C(=O)c1ccccc1F ?
Abeta rescue: inactive; TDP43 rescue: 17.8µM*; aSyn rescue: 0.2%; FUS yeast rescue: inconclusive

What do the screens show for `O=C(Nc1nc2c(Cl)cccc2s1)C1CC1`?
Abeta rescue: inactive; TDP43 rescue: 19.5%; aSyn rescue: -0.5%; FUS yeast rescue: inactive

What do the screens show for `C=CCC[C@@H](Cc1ccc(F)cc1)C(=O)OC[C@@H]1CCCN1C(=O)[C@H](CC=C)CC(=O)N[C@H](CO)Cc1ccccc1`?
Abeta rescue: inactive; TDP43 rescue: inconclusive; aSyn rescue: inconclusive; FUS yeast rescue: 20µM*

How did COc1cccc(N2CCN(CC(=O)Nc3nc4c(s3)CC(C)CC4)CC2)c1 (stereo not drawn) do in these assays?
Abeta rescue: inactive; TDP43 rescue: -20.8%; aSyn rescue: -0.5%; FUS yeast rescue: inactive

Results for N#Cc1ccccc1OCC(=O)N1CCN(c2ccccc2F)CC1 ?
Abeta rescue: inactive; TDP43 rescue: 22.4µM*; FUS yeast rescue: inactive
